{"source": "PubChem BioAssay (EPA / NIEHS)", "note": "Results filed as inconclusive are left out. Calls of active or inactive are those of the source. Rule for the calls, unless noted: active = hit-call score of the fitted dose curve at least 0.9, where 1 is the maximum; inconclusive = response in the unintended direction; inactive = score below 0.9.", "data": [{"molecular_target": "Ratio of Nucleoli Translocation and Cytoplasm, AR (gene 367) (UniProt P10275)", "sequence (P10275 whole entry, looked up)": "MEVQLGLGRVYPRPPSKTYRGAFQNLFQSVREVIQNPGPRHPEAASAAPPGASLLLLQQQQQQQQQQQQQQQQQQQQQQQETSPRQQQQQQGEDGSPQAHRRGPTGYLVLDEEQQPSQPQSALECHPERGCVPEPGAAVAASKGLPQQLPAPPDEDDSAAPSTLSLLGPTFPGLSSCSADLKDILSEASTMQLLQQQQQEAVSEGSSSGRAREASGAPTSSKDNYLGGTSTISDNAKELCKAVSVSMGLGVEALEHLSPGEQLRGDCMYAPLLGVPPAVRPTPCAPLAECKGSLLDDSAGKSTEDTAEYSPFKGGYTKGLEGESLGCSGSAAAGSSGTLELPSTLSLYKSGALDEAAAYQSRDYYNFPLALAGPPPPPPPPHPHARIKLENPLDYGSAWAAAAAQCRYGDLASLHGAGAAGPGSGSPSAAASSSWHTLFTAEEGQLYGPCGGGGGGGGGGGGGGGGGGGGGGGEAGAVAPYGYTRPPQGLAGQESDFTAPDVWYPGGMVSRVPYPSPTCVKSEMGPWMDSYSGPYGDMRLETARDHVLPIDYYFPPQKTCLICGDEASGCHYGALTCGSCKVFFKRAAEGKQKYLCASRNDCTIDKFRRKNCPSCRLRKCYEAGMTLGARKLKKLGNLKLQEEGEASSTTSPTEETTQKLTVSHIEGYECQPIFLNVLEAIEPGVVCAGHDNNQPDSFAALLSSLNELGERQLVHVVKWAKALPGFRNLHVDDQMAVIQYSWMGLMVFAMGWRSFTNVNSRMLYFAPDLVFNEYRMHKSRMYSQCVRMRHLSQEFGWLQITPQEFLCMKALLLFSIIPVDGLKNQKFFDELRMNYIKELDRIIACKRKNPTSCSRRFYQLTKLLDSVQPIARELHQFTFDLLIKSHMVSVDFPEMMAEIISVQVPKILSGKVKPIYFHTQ", "test": "UPITT_HCI_U2OS_AR_TIF2_Nucleoli_Cytoplasm_Ratio_Antagonist: University of Pittsburgh U2OS Androgen Receptor-Transcriptional Intermediary Factor 2 (AR-TIF2) Antagonism High Content Imaging Assay for Ratio of Nucleoli Translocation and Cytoplasm (AID 2283999)", "conditions": "not given", "how_it_was_run": "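Compounds were added to U2OS cells carrying red-fluorescent AR and green-fluorescent TIF2, first at 20 uM, with hits confirmed in triplicate and titrated from 0.195 to 50 uM. Nucleolar versus cytoplasmic AR-RFP fluorescence was then quantified by imaging, with analysis relative to DHT.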", "values": [{"smiles": "CCCCCCCCc1ccc(O)cc1", "outcome": "inactive"}, {"smiles": "Cl/C=C\\C[N+]12CN3CN(CN(C3)C1)C2", "AC50": "50 µM (active)"}, {"smiles": "Cc1ccc2ccccc2c1C", "outcome": "inactive"}, {"smiles": "CCSC(C)CC1CC(=O)C(C(CC)=NOC/C=C/Cl)=C(O)C1", "note": "(stereo not given)", "outcome": "inactive"}, {"smiles": "CC(C)(c1ccc(OCC2CO2)cc1)c1ccc(OCC2CO2)cc1", "note": "(stereo not given)", "AC50": "38.1 µM (active)"}, {"smiles": "c1cc[c]([Hg][c]2ccccc2)cc1", "AC50": "85.1 µM (active)"}, {"smiles": "C=CC(=O)OCCCCCC(C)C", "outcome": "inactive"}, {"smiles": "CN(CCCC(=O)c1cccnc1)N=O", "outcome": "inactive"}, {"smiles": "COP(=O)(OC)OC", "outcome": "inactive"}, {"smiles": "C[C@H]1O[C@@H](O[C@H]2[C@@H](O)C[C@H](O[C@H]3[C@@H](O)C[C@H](O[C@H]4CC[C@@]5(C)[C@H](CC[C@@H]6[C@@H]5CC[C@]5(C)[C@@H](C7=CC(=O)OC7)CC[C@]65O)C4)O[C@@H]3C)O[C@@H]2C)C[C@H](O)[C@@H]1O", "outcome": "inactive"}, {"smiles": "Clc1ccc(COC(Cn2ccnc2)c2ccc(Cl)cc2Cl)cc1", "note": "(stereo not given)", "outcome": "inactive"}, {"smiles": "O=c1[nH]c(=O)[nH]c(=O)[nH]1", "outcome": "inactive"}, {"smiles": "CC(C)(C)CC(C)(C)c1ccc(O)cc1", "outcome": "inactive"}, {"smiles": "Cc1ccccc1C(=O)Nc1cccc(OC(C)C)c1", "outcome": "inactive"}, {"smiles": "COP(=S)(OC)Oc1cc(Cl)c(Cl)cc1Cl", "outcome": "inactive"}, {"smiles": "CC12CC1(C)C(=O)N(c1cc(Cl)cc(Cl)c1)C2=O", "note": "(stereo not given)", "outcome": "inactive"}, {"smiles": "COP(=O)(OC)O/C(=C\\Cl)c1cc(Cl)c(Cl)cc1Cl", "outcome": "inactive"}, {"smiles": "COP(=S)(OC)Oc1ccc(Sc2ccc(OP(=S)(OC)OC)cc2)cc1", "outcome": "inactive"}]}, {"molecular_target": "Ratio of Nucleoli Translocation and Cytoplasm, AR (gene 367) (UniProt P10275)", "test": "UPITT_HCI_U2OS_AR_TIF2_Nucleoli_Cytoplasm_Ratio_Agonist: University of Pittsburgh U2OS Androgen Receptor-Transcriptional Intermediary Factor 2 (AR-TIF2) Agonism High Content Imaging Assay for Ratio of Nucleoli Translocation and Cytoplasm (AID 2284000);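 note: hits raise the red nucleolar to cytoplasm ratio above vehicle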", "conditions": "not given", "how_it_was_run": "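Compounds tested at 20 uM final in primary screen (0.2% DMSO) and 0.195-50 uM final in dose-response (0.5% DMSO). Imaging of human U2OS cells bearing RFP-AR and GFP-TIF2; endpoint is nucleoli/cytoplasm red signal ratio, positive direction relative to DMSO.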", "values": [{"smiles": "Cl/C=C\\C[N+]12CN3CN(CN(C3)C1)C2", "outcome": "inactive"}, {"smiles": "Cc1ccc2ccccc2c1C", "outcome": "inactive"}, {"smiles": "CCSC(C)CC1CC(=O)C(C(CC)=NOC/C=C/Cl)=C(O)C1", "note": "(stereo not given)", "outcome": "inactive"}, {"smiles": "CC(C)(c1ccc(OCC2CO2)cc1)c1ccc(OCC2CO2)cc1", "note": "(stereo not given)", "outcome": "inactive"}, {"smiles": "c1cc[c]([Hg][c]2ccccc2)cc1", "outcome": "inactive"}, {"smiles": "CN(CCCC(=O)c1cccnc1)N=O", "outcome": "inactive"}, {"smiles": "C[C@H]1O[C@@H](O[C@H]2[C@@H](O)C[C@H](O[C@H]3[C@@H](O)C[C@H](O[C@H]4CC[C@@]5(C)[C@H](CC[C@@H]6[C@@H]5CC[C@]5(C)[C@@H](C7=CC(=O)OC7)CC[C@]65O)C4)O[C@@H]3C)O[C@@H]2C)C[C@H](O)[C@@H]1O", "outcome": "inactive"}, {"smiles": "Clc1ccc(COC(Cn2ccnc2)c2ccc(Cl)cc2Cl)cc1", "note": "(stereo not given)", "AC50": "74.4 µM (active)"}, {"smiles": "Cc1ccccc1C(=O)Nc1cccc(OC(C)C)c1", "outcome": "inactive"}, {"smiles": "COP(=S)(OC)Oc1cc(Cl)c(Cl)cc1Cl", "outcome": "inactive"}, {"smiles": "CC12CC1(C)C(=O)N(c1cc(Cl)cc(Cl)c1)C2=O", "note": "(stereo not given)", "outcome": "inactive"}, {"smiles": "COP(=O)(OC)O/C(=C\\Cl)c1cc(Cl)c(Cl)cc1Cl", "AC50": "50 µM (active)"}, {"smiles": "COP(=S)(OC)Oc1ccc(Sc2ccc(OP(=S)(OC)OC)cc2)cc1", "outcome": "inactive"}]}, {"tested_on": "not listed separately", "test": "CCTE_Simmons_MITO_basal_resp_rate: CCTE's HepG2 Seahorse XF Respirometric Screening Assay at Basal Respiratory State, Simmons Lab (AID 2284001; active = hit-call score of the fitted dose curve at least 0.9, where 1 is the maximum; inactive = score below 0.9)", "conditions": "actives raise or lower the signal", "how_it_was_run": "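Basal-phase OCR in HepG2 cells, read at 6-min intervals across a 72-min run, with test compound injected at 125 nM–100 uM final (7 points). Fitted both directions against DMSO; three biological replicates per concentration.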", "values": [{"smiles": "CCCCCCCCc1ccc(O)cc1", "AC50": "50 µM (active)"}, {"smiles": "CCC(C)(C)c1ccc(O)c(C(C)(C)CC)c1", "AC50": "38 µM (active)"}, {"smiles": "O=C(O)C(F)(F)C(F)(F)C(F)(F)C(F)(F)C(F)(F)C(F)(F)C(F)(F)C(F)(F)C(F)(F)C(F)(F)F", "outcome": "inactive"}, {"smiles": "CC(C)(C)CC(C)(C)c1ccc(O)cc1", "AC50": "27.6 µM (active)"}]}, {"tested_on": "not listed separately", "test": "CCTE_Simmons_MITO_max_resp_rate: CCTE's HepG2 Seahorse XF Respirometric Screening Assay at Maximal Respiratory State [uncoupled], Simmons Lab (AID 2284002; active = hit-call score of the fitted dose curve at least 0.9, where 1 is the maximum; inactive = score below 0.9)", "conditions": "actives raise or lower the signal", "how_it_was_run": "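Maximal (FCCP-uncoupled) respiration rate in HepG2, from Seahorse kinetic OCR over 72 min at 6 min cycles. Compounds at 125 nM–100 uM final, 7 points, three biological replicates; both directions fit relative to DMSO.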", "values": [{"smiles": "CCCCCCCCc1ccc(O)cc1", "AC50": "39.5 µM (active)"}, {"smiles": "CCC(C)(C)c1ccc(O)c(C(C)(C)CC)c1", "AC50": "78.2 µM (active)"}, {"smiles": "O=C(O)C(F)(F)C(F)(F)C(F)(F)C(F)(F)C(F)(F)C(F)(F)C(F)(F)C(F)(F)C(F)(F)C(F)(F)F", "outcome": "inactive"}, {"smiles": "CC(C)(C)CC(C)(C)c1ccc(O)cc1", "AC50": "27.7 µM (active)"}]}, {"tested_on": "not listed separately", "test": "CCTE_Simmons_MITO_inhib_resp_rate: CCTE's HepG2 Seahorse XF Respirometric Screening Assay at Inhibited Respiratory State [full ETC block], Simmons Lab (AID 2284006; active = hit-call score of the fitted dose curve at least 0.9, where 1 is the maximum; inactive = score below 0.9)", "conditions": "actives raise or lower the signal", "how_it_was_run": "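Seahorse respirometry, HepG2, 72 min total, 6-min mix/measure cycles. Cpd 125 nM–100 uM final ×7, n=3 biological. Sequential FCCP, rotenone/antimycin A; inhibited-respiration OCR, bidirectional fit vs DMSO.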", "values": [{"smiles": "CCCCCCCCc1ccc(O)cc1", "outcome": "inactive"}, {"smiles": "CCC(C)(C)c1ccc(O)c(C(C)(C)CC)c1", "outcome": "inactive"}, {"smiles": "O=C(O)C(F)(F)C(F)(F)C(F)(F)C(F)(F)C(F)(F)C(F)(F)C(F)(F)C(F)(F)C(F)(F)C(F)(F)F", "outcome": "inactive"}, {"smiles": "CC(C)(C)CC(C)(C)c1ccc(O)cc1", "outcome": "inactive"}]}, {"tested_on": "not listed separately", "test": "CCTE_Simmons_MITO_viability: CellTiter-Glo Viability Assessment for CCTE's HepG2 Seahorse XF Respirometric Screening Assay [post-hoc], Simmons Lab (AID 2284007)", "conditions": "not given", "how_it_was_run": "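Cytotoxicity readout: ATP quantitation via luciferase in HepG2 cells treated 90 min with seven titrated concentrations (125 nM to 100 uM, final). Curves fitted relative to DMSO negative control, three biological replicates per concentration.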", "values": [{"smiles": "CCCCCCCCc1ccc(O)cc1", "outcome": "inactive"}, {"smiles": "CCC(C)(C)c1ccc(O)c(C(C)(C)CC)c1", "outcome": "inactive"}, {"smiles": "CC(C)(C)CC(C)(C)c1ccc(O)cc1", "outcome": "inactive"}]}, {"tested_on": "not listed separately", "test": "CCTE_Shafer_MEA_acute_spike_number: CCTE's Neural Acute Assay for Total Number of Spikes, Shafer Lab (AID 2284008; active = hit-call score of the fitted dose curve at least 0.9, where 1 is the maximum; inactive = score below 0.9;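 for AC50: curve fitted for decrease in spike count so AC50 reflects inhibitors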)", "conditions": "not given", "how_it_was_run": "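Total spike count from 40 min recordings before and during compound exposure (0.03-40 uM), given as per-well percent change. Cortical cultures from rat, DIV 13 or 15, 37 C; adaptive detection threshold 8x rms noise.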", "values": [{"smiles": "CCCCCCCCc1ccc(O)cc1", "AC50": "3 µM (active)"}, {"smiles": "CCC(C)(C)c1ccc(O)c(C(C)(C)CC)c1", "AC50": "4.73 µM (active)"}, {"smiles": "O=C(O)C(F)(F)C(F)(F)C(F)(F)C(F)(F)C(F)(F)C(F)(F)C(F)(F)C(F)(F)C(F)(F)C(F)(F)F", "outcome": "inactive"}, {"smiles": "CC(C)(C)CC(C)(C)c1ccc(O)cc1", "AC50": "6.06 µM (active)"}]}]}
